Laboratory results from PubChem BioAssay (NCATS).
Inconclusive results are not listed. Where a call stands in place of a potency, no number is given. A number with no mark means an inactive call. Activity calls are given as the source filed them. The call rests on the fitted dose curve; in most records, active means well fitted cell-killing curve with a large enough effect; inconclusive means small, poorly fitted or top-dose-only effect, or effect the other way; inactive means no such curve, though single readings can be large or run the other way.

Key:
[1] = Viability qHTS for spleen associated tyrosine kinase inhibitor (SYKi) naive MV4-11 cells (AID 1963823); settings: MV4-11 AML viability, CellTiter-Glo luminescence, 72 h; series mostly up to 45 µM; further: nearly all actives have a fitted effect of over 40% in size
Procedure, shortened: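 SYK inhibitor-naive MV4-11 cells, 500 per well, exposed to compounds for 72 hr at 37 C, 5% CO2. Viability read as CellTiter-Glo luminescence after 10 min at room temperature.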

[2] = Viability qHTS for spleen associated tyrosine kinase inhibitor (SYKi) drug resistant MV4-11 cells (AID 1963824); settings: SYKi-resistant MV4-11 viability, CellTiter-Glo, 72 h; series mostly up to 45 µM; further: nearly all actives have a fitted effect of over 35% in size
Procedure, shortened: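 SYK inhibitor-resistant MV4-11 AML cells, 500 per well, added to predispensed compounds and incubated 72 hr at 37 C, 5% CO2. Viability measured by CellTiter-Glo luminescence after 10 min at room temperature.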
Potency means the concentration at half of the fitted maximal effect.

Structure (SMILES) | Potency [1] | Potency [2] | viability (% of control) [1] | viability, % of control [2]
CN(Cc1ccc(C(C)(C)C)cc1)Cc1cccc2ccccc12 | inactive | inactive | – | –
COc1ccc2c(c1)OC[C@]1(O)c3cc4c(cc3O[C@H]21)OCO4 | inactive | inactive | – | –
C=C[C@H](/C=C\c1ccc(O)cc1)c1ccc(O)cc1 | 18.4 µM (active) | 18.4 µM (active) | – | –
CC1(C)CC[C@]2(C(=O)O)[C@H](O)C[C@]3(C)C(=CCC4[C@@]5(C)CC[C@H](O[C@@H]6O[C@H](CO[C@@H]7OC[C@H](O)[C@H](O)[C@H]7O[C@@H]7OC[C@@H](O)[C@H](O)[C@H]7O)[C@@H](O)[C@H](O)[C@H]6O[C@@H]6O[C@H](CO)[C@@H](O)[C@H](O)[C@H]6O)C(C)(C)C5CC[C@]43C)[C@@H]2C1 (stereo partly drawn) | – | – | 92.2% [at 9.25 µM] | 103% [at 9.25 µM]
COc1cc(C2Oc3c(OC)cc(/C=C/C(=O)OC4CC(O)(C(=O)O)CC(O)C4O)cc3C2CO)ccc1O (stereo not drawn) | inactive | inactive | – | –
C[C@@]12C[C@]3(O)O[C@H](O1)[C@]1(COC(=O)c4ccccc4)[C@H]3C[C@@]12O[C@@H]1O[C@H](CO)[C@@H](O)[C@H](O)[C@H]1O | inactive | inactive | – | –
CC(=O)O[C@@H]1CC[C@@]2(C)[C@H](CC[C@@H]3[C@@H]2C[C@H](OC(C)=O)[C@]2(C)[C@@H](C(C)=O)CC[C@@H]32)C1 | 8.2 µM (active) | 8.2 µM (active) | – | –
Nc1ccc(S(=O)(=O)Nc2nccs2)cc1 | inactive | inactive | – | –
C=CC(C)(C)C12Nc3c(ccc4c3OC(C)(C)C=C4)C1(O)CC1C(=O)N3CCCC3C(=O)N12 (stereo not drawn) | inactive | 4.47 µM (active) | – | –
